The whole screen tested about 1,200 compounds, of which about 290 (24%) were called active. Another 9% or so got no clear call; they are omitted. No rule for the calls is given here. The list is a sample of the results. Entries with a potency or affinity are not part of this list.

The nature of this test: cytotoxicity in EBV lymphoblastoid cells, dose response, cytotoxicity control, cell-based, plate reader, cherry-picks, set 2 (AID 504882).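 Also: 0% = neutral control wells and -100% = positive control wells.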 The settings on record: EBV lymphoblastoid cells (LCL) viability; series mostly up to 19.5 µM; activity change, negative = cytotoxicity: at the top concentration.
Turning to `CC(C)(C)C(=O)Nc1nnc(SCC(=O)Nc2ccc3c(c2)OCO3)s1`, the “activity change, negative = cytotoxicity” value is 13.9% (inactive). Turning to `O=C(NCCc1ccccc1)c1ccccc1Cl`, the “activity change, negative = cytotoxicity” value was 8.88% (inactive). On to `CCc1nnc(NC(=O)c2ccc(S(=O)(=O)N3CCOCC3)cc2)s1`, for which the “activity change, negative = cytotoxicity” value is 10.7% (inactive). `CC(C)N1CCN(c2ccc(OC[C@H]3CO[C@](Cn4cncn4)(c4ccc(Cl)cc4Cl)O3)cc2)CC1`: the “activity change, negative = cytotoxicity” value is -3.03% (inactive). Turning to `Cc1ccccc1CC(=O)NCc1cccnc1`, the “activity change, negative = cytotoxicity” value is 16.8% (inactive).

With `CCOc1cc(Br)cc(/C=N/NC(=O)c2cccnc2)c1O`, the “activity change, negative = cytotoxicity” value was -28.9% (inactive).

As for `Cc1ccnc(N/C=C(/NC(=O)c2ccccc2)C(=O)N/N=C\c2ccc(F)cc2)n1`, the “activity change, negative = cytotoxicity” value is 9.12% (inactive). With `COc1cccc(/C=N\NC(=O)c2ccc(C)nc2)c1` the figure was 19.6% (inactive); with `CC(NC(=O)CNC(=O)OCc1ccccc1)C(=O)N1CC(O)CC1C(=O)OCc1ccccc1` (stereo not given), 12.6% (inactive); with `O=C(CN1C(=O)C2C3C=CC(C3)C2C1=O)NCCC1=CCCCC1` (stereo not given), 6.89% (inactive).

As for `COCCn1c(C)cc(C(=O)CSc2nnc3ccccn23)c1C`, the “activity change, negative = cytotoxicity” value was 11.9% (inactive). As for `Cc1cc(C(=O)COC(=O)c2cccc(NS(C)(=O)=O)c2)c(C)n1CC1CCCO1` (stereo not given), the figure is 17% (inactive); as for `CSCCC(NC(=O)c1ccco1)C(=O)OCC(=O)Nc1ncc(Cl)c(C)c1Cl` (stereo not given), 26.8% (inactive). Turning to `CNC(=O)C1=NCCCc2cc(OC)c(OC)cc21`, the “activity change, negative = cytotoxicity” value was 24.7% (inactive). With `Nc1ccc(CCNc2ncnc3c2ncn3[C@@H]2O[C@H](CO)[C@@H](O)[C@H]2O)cc1`, the “activity change, negative = cytotoxicity” value is 7.71% (inactive).

As to `NC(=O)c1ncn([C@@H]2O[C@H](CO)[C@@H](O)[C@H]2O)n1`, the “activity change, negative = cytotoxicity” value is 14.5% (inactive). With `Nc1ccn(C2CCCO2)c(=O)n1` (stereo not given) the figure was 14.8% (inactive); with `CC1(C)CC(=O)C(CC2=C(O)CC(C)(C)CC2=O)=C(O)C1`, 9.73% (inactive); with `CCc1cc(Cl)c(OC)c(C(=O)NC[C@@H]2CCCN2CC)c1O`, 2.69% (inactive). For the molecule `COc1ccc(NC(=O)CCS(=O)(=O)c2ccc3c(c2)CCN3C(C)=O)cc1`, the “activity change, negative = cytotoxicity” value is 8.11% (inactive). As for `C=CCn1c(SCc2ccc3nonc3c2)nnc1-c1cccs1`, the figure is 18.4% (inactive); as for `COc1c(S(=O)(=O)N2CCN(c3ccc(F)cc3)CC2)ccc(Cl)c1Cl`, 44.2% (inactive); as for `O=C(CCCN1C(=O)/C(=C/c2ccccc2Cl)SC1=S)NNC(=O)c1ccccc1Cl`, 6.92% (inactive).

Take `CN1C(=O)C(CC(=O)NC2CCCCC2)SC1=Nc1ccccc1` (stereo not given): the “activity change, negative = cytotoxicity” value is 20.7% (inactive). `CCOc1ccc(-c2nc(CSCC(=O)NCc3ccco3)c(C)o2)cc1`: the “activity change, negative = cytotoxicity” value is 0.208% (inactive).

Consider `COc1ccc(/C=C\C(=O)NCc2ccc3c(c2)cc(C)n3C)cc1OC`, for which the “activity change, negative = cytotoxicity” value was 7.82% (inactive). With `COc1ccc(-c2csc3ncnc(NCCO)c23)cc1` the figure was 12.6% (inactive); with `CCOC(=O)Cc1csc(N/N=C\c2ccc(N(C)C)cc2)n1`, 3.66% (inactive); with `CCCSc1nc2cc(S(=O)(=O)N3CCOCC3)ccc2n1CC`, -0.597% (inactive). Regarding `CCc1c(C)nc2cc(-c3ccc(OC)c(OC)c3)nn2c1NCC1CC1`, the “activity change, negative = cytotoxicity” value was -40.8% (inactive). Regarding `CCN(CC(=O)NCc1ccc(F)cc1)CC(=O)Nc1cc(S(=O)(=O)N(C)C)ccc1C`, the “activity change, negative = cytotoxicity” value was 15% (inactive).

As to `COc1cc(NCCCCCCN)c2ncccc2c1OC`, the “activity change, negative = cytotoxicity” value was 25.1% (inactive). Regarding `CN(C)/C=C/C(=O)c1ccc2noc(-c3ccccc3)c2c1`, the “activity change, negative = cytotoxicity” value was 15% (inactive). `CCc1ccc(C(=O)COC(=O)c2cccc(N3C(=O)c4c(C)nc5ccccc5c4C3=O)c2)cc1`: the “activity change, negative = cytotoxicity” value is 41.6% (inactive). For the molecule `O=C(Cn1nc(C(F)(F)F)c2c1CCC2)NC1CCCCC1`, the “activity change, negative = cytotoxicity” value was 13.4% (inactive). Regarding `OCc1cc(C(O)CNCCCCCCOCCCCc2ccccc2)ccc1O` (stereo not given), the “activity change, negative = cytotoxicity” value was 18.7% (inactive). As to `Cc1cccc(-n2ncc3c(N4CCOCC4)ncnc32)c1`, the “activity change, negative = cytotoxicity” value was -6.17% (inactive). In the case of `Cc1cccc(NC(=O)c2cnc3ccccn3c2=O)c1`, the “activity change, negative = cytotoxicity” value was 4.87% (inactive). In the case of `CCOCCCn1c(=S)[nH]c2ncccc2c1=O`, the “activity change, negative = cytotoxicity” value is 2.14% (inactive).

Turning to `Cc1ccn2c(c1)nc(=S)n2C(=O)c1ccccc1`, the “activity change, negative = cytotoxicity” value was -0.036% (inactive).

Consider `CCC(C)N1C(=O)CCC1C(=O)N1CCN(c2ccc(F)cc2)CC1` (stereo not given), for which the “activity change, negative = cytotoxicity” value is 10.4% (inactive). On to `CNC(=O)c1[nH]cnc1C(=O)N[C@@H](CCCCNC(=O)OC(C)(C)C)C(=O)OC(C)(C)C`, for which the “activity change, negative = cytotoxicity” value was 10.2% (inactive). On to `CN(C)c1ccnc2sc(C(N)=O)c(N)c12`, for which the “activity change, negative = cytotoxicity” value was 1.46% (inactive). As to `O=C(Nc1ccc(F)c(F)c1)C1CCCCC1`, the “activity change, negative = cytotoxicity” value is 0.732% (inactive). With `O=C(C[n+]1ccccc1)N/N=C/c1ccc(O)cc1` the figure was 30.2% (inactive); with `Cc1cc(OCC(=O)Nc2cnn(CCCC(=O)O)c2)ccc1Cl`, 21.1% (inactive).

`COC(=O)c1cccc2c1-c1ccccc1/C2=N/O`: the “activity change, negative = cytotoxicity” value was 5.57% (inactive). On to `COc1ccc(S(=O)(=O)N2CCN(CC(=O)Nc3cc(OC)cc(OC)c3)CC2)cc1`, for which the “activity change, negative = cytotoxicity” value was 13% (inactive). `Cc1cccc(S(=O)(=O)N2CCCc3ccccc32)c1`: the “activity change, negative = cytotoxicity” value was 0.222% (inactive). For the molecule `COc1ccc(S(=O)(=O)NNC(=O)C2Cc3c(ccc4ccccc34)O2)cc1` (stereo not given), the “activity change, negative = cytotoxicity” value was 2.34% (inactive). Turning to `Cc1ccc(N2CCCCn3c2nc2c3c(=O)n(CC(=O)O)c(=O)n2C)cc1`, the “activity change, negative = cytotoxicity” value is 13.5% (inactive). Consider `Cc1ccc(N(Cc2cc3ccccc3[nH]c2=O)C(=O)c2ccco2)c(C)c1`, for which the “activity change, negative = cytotoxicity” value is 13.3% (inactive). In the case of `COc1ccc(S(=O)(=O)N2CCC(C(=O)NC3CC3)CC2)cc1OC`, the “activity change, negative = cytotoxicity” value was 11.8% (inactive). As for `COc1ccc(-c2cnc(NCc3cc4c(cc3[N+](=O)[O-])OCO4)n2C)cc1`, the figure is 7.9% (inactive); as for `CNC1(C)[C@H]2CC[C@H](C2)C1(C)C` (stereo not given in full), 15.2% (inactive).

The values above are taken from PubChem BioAssay AID504882 (Broad Institute, 2011).
